Our source for the inhibition values is ChEMBL document CHEMBL3433997, “St. Jude Leishmania screening dataset” (2016).

Holding throughout (assay type): functional
Assay [1] concerns the target Solute carrier family 2, facilitated glucose transporter member 1 (Homo sapiens) (UniProt P11166). As to the kind of experiment: ST_JUDE_LEISH: Cytotoxicity at 2uM final concentration against transgenic Leishmania Mexicana promastigotes LmGLUT1 that are glucose transport deficient and complemented with the human glucose transporter GLUT1. Activity is measured by DNA content using SYBR green in vitro.

Assay [2] deals with Hexose transporter 1 (Plasmodium falciparum) (UniProt O97467). As to the kind of experiment: ST_JUDE_LEISH: Cytotoxicity at 2uM final concentration against transgenic Leishmania Mexicana promastigotes LmPfHT that are glucose transport deficient and complemented with the Plasmodium falciparum hexose transporter. Activity is measured by DNA content using SYBR green in vitro.
The target of assay [3] is Glucose transporter (Leishmania mexicana) (UniProt O61059). Description: ST_JUDE_LEISH: Cytotoxicity at 2uM final concentration against transgenic Leishmania Mexicana promastigotes LmGT2 that are glucose transport deficient and complemented with the L. Mexicana glucose transporter 2. Activity is measured by DNA content using SYBR green in vitro.

Solute carrier family 2, facilitated glucose transporter member 1 (Homo sapiens), sequence (P11166 whole entry): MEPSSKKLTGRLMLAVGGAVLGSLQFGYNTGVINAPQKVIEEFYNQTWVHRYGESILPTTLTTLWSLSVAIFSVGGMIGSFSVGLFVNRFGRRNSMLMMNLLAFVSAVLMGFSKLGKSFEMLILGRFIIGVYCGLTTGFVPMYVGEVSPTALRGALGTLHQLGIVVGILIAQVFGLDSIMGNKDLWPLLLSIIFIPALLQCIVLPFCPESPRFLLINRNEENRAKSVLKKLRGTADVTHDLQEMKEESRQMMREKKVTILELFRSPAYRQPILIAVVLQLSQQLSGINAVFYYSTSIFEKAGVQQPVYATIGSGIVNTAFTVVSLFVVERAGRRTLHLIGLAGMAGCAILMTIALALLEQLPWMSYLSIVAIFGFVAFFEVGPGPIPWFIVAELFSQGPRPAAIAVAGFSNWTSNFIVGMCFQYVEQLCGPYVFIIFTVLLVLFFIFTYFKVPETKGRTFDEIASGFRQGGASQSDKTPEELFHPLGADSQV

As a reminder, the inhibition is the change of the read-out against control, counted positive when it falls. `CCN1CCN(c2cc(C)c3cc(NC(=O)c4cccc(OC)c4)ccc3n2)CC1`: the inhibition in assay [1] worked out at 15.2%; in assay [2], 15.3%; in assay [3], 13.7%.
`COC(=O)CCCOc1cc(Cc2cnc(N)nc2N)cc(OC)c1OC`: the inhibition in assay [1] came to 7.51%; in assay [2], 6.32%; in assay [3], 9.19%.
On to `CCCN1CCN(Cc2ccc(-c3ccc(-c4nc5ccccc5[nH]4)s3)cc2)CC1`, for which the inhibition in assay [1] is -0.29%; in assay [2], 2.1%; in assay [3], 1.19%.
Regarding `Cc1cccc(Cl)c1S(=O)(=O)N1CCCCC(c2ccc(C(F)(F)F)cc2)=N1`, the inhibition in assay [1] was 4.54%; in assay [2], 4.52%; in assay [3], 3.77%.
Regarding `COCCCNC(=O)c1ccc(O)c(-c2cc(Cl)cc(Cl)c2)c1`, the inhibition in assay [1] was 0.32%; in assay [2] it was -2.5%; in assay [3], 1.9%.
With `CC1=C(C(=O)Nc2cc3cn[nH]c3cc2F)C(c2ccc(Cl)c(NS(C)(=O)=O)c2)CC(=O)N1` (stereo not drawn), the inhibition in assay [1] is -2.07%; in assay [2] it was -0.1%; in assay [3] it was -2.27%.
On the same counts, the results for `Cc1ccc(CN2CCCN(Cc3ccc(C(=O)Nc4ccc(Cl)cc4)cc3)CC2)s1` are 2.49%, 2.74% and 0.05%.
With `COc1ccccc1C(=O)Nc1cccc(N2CCC(NCc3ccc(-n4cccn4)cc3)CC2)c1`, the inhibition in assay [1] worked out at 9.93%; in assay [2], 10.7%; in assay [3], 5.84%.
As for `Cc1cc2ccc(-c3cccc(CN)c3)cc2nc1N`, the inhibition in assay [1] came to 0.93%; in assay [2] it was 1.15%; in assay [3], 0.73%.
With `COc1cc(-c2nc(-c3ccncc3)c(-c3ccc4c(c3)CCC4=NO)[nH]2)ccc1OCCN1CCCCC1`, the inhibition was -5.14% in assay [1], 1.57% in assay [2] and 2.76% in assay [3].
As for `CC(C)c1cc2c(cc1O)C(Cc1ccccc1Cl)N(C)CC2` (stereo not drawn), the inhibition in assay [1] is 2.73%; in assay [2], -0.25%; in assay [3], 0.89%.
As for `O=[N+]([O-])c1cccc(CNC2CCN(Cc3ccc(-c4ccccc4)cc3)CC2)c1`, the inhibition is 1.94% in assay [1], 8.06% in assay [2] and 2.9% in assay [3].
For `CNC(=O)c1nc(-c2ccccc2)[nH]c1NC(C)=O`, in that order: 2.72%, 3.44% and 2.17%.
Regarding `COc1ccc(NC(=O)[C@H](CC(C)C)Nc2cc(C)nc(NCCc3ccc(F)cc3)n2)cc1`, the inhibition in assay [1] was determined as 5.65%; in assay [2] it was 4.09%; in assay [3] it was 3.65%.
For the compound `O=C(NCCN1CCCC1)N1CCCN(c2ncnc3cc(-c4ccc(F)cc4)sc23)CC1`, the inhibition in assay [1] is -1.05%; in assay [2], -2.33%; in assay [3], 4.44%.
With `O=C(Nc1cccc(-c2ccc(-c3nc4ccccc4[nH]3)cc2)c1)Nc1ccc(F)c(F)c1F`, the inhibition is -2.14% in assay [1], 1.23% in assay [2] and 2.03% in assay [3].
`Cc1cc(OCCCn2ccnc2)ccc1-c1csc(/N=C(\N)NCc2ccccc2)n1`: the inhibition is 8.57% in assay [1], 5.79% in assay [2] and 6.56% in assay [3].
For `Cc1cccc(-c2cc3cc(Nc4ccnc5cc(-c6nccs6)ccc45)ccc3[nH]2)c1`, in that order: 1.71%, -0.37% and 1.12%.
On to `CCNc1cc(C)nc(Nc2ccc(NC(=O)c3ccccc3Br)cc2)n1`, for which the inhibition worked out at 8.09% in assay [1], 9.16% in assay [2] and 4.36% in assay [3].
Regarding `CN1CCOc2ccc(Nc3nnc(-c4cccc(-c5cccnc5)c4)o3)cc2C1`, the inhibition in assay [1] stood at 3.12%; in assay [2], 2.67%; in assay [3], 1.35%.
Consider `O=[N+]([O-])c1cc(/C=N/Nc2nc3nonc3nc2Nc2ccc(F)cc2)c(Cl)cc1Cl`, for which the inhibition in assay [1] was -0.53%; in assay [2] it was -0.25%; in assay [3] it was -0.83%.
With `CC(CN)OCn1cnc2c(N)ncnc21` (stereo not drawn), the figures for the inhibition in assay [1], in assay [2] and in assay [3] were 0.4%, 4.03% and 4.83%, respectively.
On the same counts, the results for `COc1cccc(C=CC(=O)N(CCN)Cc2ccccc2)c1` are 6.9%, 8.75% and 7.33%.
On to `Fc1cccc(Cl)c1-c1nc(NCCC(c2ccccc2)c2ccccc2)no1`, for which the inhibition is -0.45% in assay [1], 0.05% in assay [2] and 1.11% in assay [3].
Regarding `CNCc1cccc(-c2ccc3ccnc(N)c3c2)c1`, the inhibition in assay [1] was found to be 7.92%; in assay [2], 10.7%; in assay [3], 7.76%.
As for `CCOc1cc2ncnc(Nc3ccc(OCc4c(Cl)cccc4Cl)c(OC)c3)c2cc1OCC`, the inhibition in assay [1] came out at 4.01%; in assay [2], 4.16%; in assay [3] it was 3.54%.
On to `O=C(Nc1ccnc2ccccc12)NC1CCN(CCc2ccccc2)CC1`, for which the inhibition is 12.1% in assay [1], 10.9% in assay [2] and 7.91% in assay [3].
For `COc1ccc(CN2CCC(CNCC(c3ccccc3)c3ccccc3)CC2)cc1`, in that order: 3.54%, 3.87% and 2.23%.
For `OCCNc1nc(Nc2cccc(O)c2)nc2ccccc12`, in that order: 4.65%, 3.14% and 4.01%.
Turning to `COc1ccc(Nc2nc(NCc3ccc(-n4ccnc4)cc3)cc(-c3ccc(OC)cc3)n2)cc1`, the inhibition in assay [1] turned out to be 3.31%; in assay [2], 2.46%; in assay [3] it was 3.46%.
Turning to `Cc1[nH]c(C)c(-c2ccc(-c3ccccc3)nc2)c(=O)c1Br`, the figures for the inhibition in assay [1], in assay [2] and in assay [3] were -0.2%, 0.36% and 0.2%, respectively.
For the compound `O=C(Nc1cccc(-c2ccc(CN3CCCC3)cc2)c1)c1ccc(F)cc1`, the values for the inhibition in assay [1], in assay [2] and in assay [3] were -0.73%, 0.3% and 0.64%, respectively.
For `Cc1nc(C)c(-c2ccc(Cl)cc2)c(O)c1I`, in that order: 4.26%, 2.05% and 2.3%.
Consider `COc1ccc(C(=O)Nc2cc(Br)c3c(c2)CNCC3)cc1C(F)(F)F`, for which the inhibition in assay [1] turned out to be 4.52%; in assay [2], 1.74%; in assay [3], 1.37%.
As for `CS(=O)(=O)CCNCc1cccc(-c2ccc3c(Nc4ccc(Oc5cccnc5)cc4)ccnc3c2)c1`, the inhibition was -1.35% in assay [1], -1.49% in assay [2] and -3% in assay [3].
On the same counts, the results for `CCOC(=O)c1cn(CC)c2cc(N3CCCCCC3)c(F)cc2c1=O` are 10.3%, 4.48% and 3.87%.
